Source: PubChem BioAssay (National Center for Advancing Translational Sciences (NCATS))
TDP1 cell CPT = qHTS for Inhibitors of human tyrosyl-DNA phosphodiesterase 1 (TDP1): qHTS in cells in presence of CPT; chicken DT40 Tdp1-/-;hTDP1 cells + 20 nM CPT, ATP luminescence, 48 h; AID 686979, 2013; Potency, µM (series often up to 46.2 µM), hits mostly inhibitors; actives 12% (n = 420,000); note: nearly all actives have a fitted effect of over 55% in size
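Chicken DT40 Tdp1-/- cells stably complemented with human TDP1 were seeded at 400 cells/well in medium containing 20 nM camptothecin, exposed to pin-transferred compounds, and grown at 37 °C for at least 48 hr. Viability was read as ATP luminescence.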
IL1B secr inh = qHTS for Inhibitors of Inflammasome Signaling: IL-1-beta AlphaLISA Primary Screen; THP-1 LPS/ATP IL-1B secretion, AlphaLISA, 16 h; hits give low values; activity change, % at 57.5 µM; actives 4.7% (n = 360,000); AID 743279, 2014; in the data active = activity change below about -50%; inconclusive = mostly about -30% to -49%
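Secreted IL-1B measured by AlphaLISA bead assay after 16 h compound exposure of THP-1 cells; compounds (final up to 57.5 uM) added 1 h before LPS (250 ng/mL) and ATP (1.25 mM) stimulation; lower signal means less secretion.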
HT1080 IDH1KD tx = qHTS for induction of synthetic lethality in tumor cells producing 2HG: qHTS for the HT-1080-IDH1KD cell line; HT-1080 IDH1 knockdown viability, ATP luminescence, 48 h; Potency, µM (series often up to 46.1 µM), most hits filed as cytotoxic; actives 2% (n = 360,000); AID 686971, 2013
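IDH1KD HT-1080 cells, 750/well, RPMI + 5% FBS; compound pinned after 2 h settling; 48 h, 37 °C; CellTiter-Glo luminescence; % activity normalised to DMSO and no-cell wells; curves fitted, classed by r2 and efficacy.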
ELG1 repair inh = qHTS screen for small molecules that inhibit ELG1-dependent DNA repair in human embryonic kidney (HEK293T) cells expressing luciferase-tagged ELG1; HEK293T ELG1-luciferase reporter, luminescence, 16 h; DNA damage induced by 5-fluorouridine; Potency, µM (highest dose often 46.1 µM), usual class: inhibitors; actives 2.3% (n = 330,000); AID 504467, 2011; note: nearly all actives have a fitted effect of over 55% in size
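HEK293T cells expressing luciferase-tagged ELG1 (2,000/well) received 5-Fluorouridine plus compound or DMSO for 16 hr at 37 °C. Luciferase was read by ONE-Glo luminescence after 30 min at room temperature.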
HT1080-NT tox = qHTS for induction of synthetic lethality in tumor cells producing 2HG: qHTS for the HT-1080-NT fibrosarcoma cell line; HT-1080-NT fibrosarcoma viability, CellTiter-Glo ATP luminescence, 48 h; Potency, µM (doses to about 46.1 µM), most hits filed as cytotoxic; actives 1.6% (n = 360,000); AID 686970, 2013;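 note: NT is the 2HG producing partner of a matched IDH1 knockdown line; nearly all actives have a fitted effect of over 55% in size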
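A 48-hour cytotoxicity screen used HT-1080-NT cells plated 2 hours before compound delivery. ATP-based CellTiter-Glo luminescence measured viability, normalized to DMSO and no-cell controls.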
TDP1 cell noCPT = qHTS for Inhibitors of human tyrosyl-DNA phosphodiesterase 1 (TDP1): qHTS in cells in absence of CPT. DT40 Tdp1-/- hTDP1 cells, no CPT, ATP luminescence, 48 h. Potency, µM (highest dose often 46.2 µM), usual class: inhibitors. actives 15% (n = 420,000); note: nearly all actives have a fitted effect of over 55% in size
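DT40 Tdp1-/-;hTDP1 cells, no CPT (DMSO vehicle only), 400 cells/well; compounds pin-transferred; ≥48 hr, 37 °C; CellTiter-Glo 30 min RT dark, luminescence read.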
Numbers stand for hits; n = inactive; u = inconclusive; x = no result given; [ ] = remark or other dose. Hits are enriched below; roughly 19% of the tested compounds scored in any of these assays. Unless noted, calls come from the whole dose curve; as a rule, active = well fitted curve in the direction sought with a large enough effect; inconclusive = small, poorly fitted or top-dose-only effect, or another doubt; inactive = no such curve, though single readings can be large; an effect the other way counts as inactive or inconclusive.

SMILES	TDP1 cell CPT	IL1B secr inh	HT1080 IDH1KD tx	ELG1 repair inh	HT1080-NT tox	TDP1 cell noCPT
CC(=O)Nc1ccc(NC(=O)CN(C)CC(=O)Nc2ccccc2Br)cc1	n	n	n	n	n	n
O=C(C1CCCO1)N1CCN(S(=O)(=O)c2cc(C(F)(F)F)ccc2Cl)CC1 (stereo unspecified)	n	n	n	n	n	n
COc1ccc(CNC(=O)CN(c2cc(C(F)(F)F)ccc2Cl)S(C)(=O)=O)cc1	n	x	x	x	x	u
Cc1ccc(-c2cc(C(=O)O)n(Cc3ccccc3)n2)cc1	n	x	x	x	x	n
COc1ccc(-c2coc3cc4oc(=O)cc(-c5ccccc5)c4cc23)cc1F	3.7µM	n	3.7µM	n	6.5µM	4.6µM
O=C(Cn1c(=O)n(Cc2ccc(C(=O)NCc3ccccc3Cl)cc2)c(=O)c2ccccc21)Nc1ccc(F)cc1	n	x	x	x	x	u
CC1(Oc2ccc(CC#N)cc2)CCN(Cc2ccc(-n3ccnc3)cc2)C1 (stereo unspecified)	u	n	n	x	n	13µM
COCCNC(=O)CSc1nc(N)c(NC(=O)c2ccccc2F)c(=O)[nH]1	n	n	n	n	n	n
Cc1ccc(-n2c(O)c(C=NC3CCS(=O)(=O)C3)c3ccccc3c2=O)c(C)c1 (stereo unspecified)	20.6µM	x	n	n	n	u
COc1ccccc1NC(=O)CSc1nnc(COc2ccc(Cl)cc2)n1Cc1ccco1	20.6µM	u	n	u	u	14.6µM
COc1ccc(CNC(=O)c2cnn(-c3ccccc3)c2-n2cccc2)cc1OC	u	x	x	x	x	18µM
COc1ccccc1CN(Cc1cc2cc(C)cc(C)c2[nH]c1=O)Cc1nnnn1CC1CCCO1 (stereo unspecified)	u	n	u	u	u	23µM
CCOC(=O)C1(C)CCCCCN1C(=O)c1ccc(OC)cc1 (stereo unspecified)	16.4µM	n	n	x	n	u
CN(C)CCCN(C(=O)c1nc2ccccc2s1)c1nc2ccc(F)cc2s1	3.7µM	n	n	x	n	5.8µM
O=C(Cn1ncc(Cl)c(Cl)c1=O)N1CCOCC1	u	-99	13µM	u	12µM	13µM
C[C@H]1C=C2C=C[C@H](C)[C@H](CC[C@@H]3C[C@@H](O)CC(=O)O3)[C@H]2[C@@H](OC(=O)[C@@H](C)CCO)C1	27µM	x	x	x	x	27µM
CCNc1ccc(Br)cc(C(=O)/C=C/c2ccc(Cl)cc2Cl)c1=O	10.3µM	-97.8	u	u	u	9.2µM
O=C(CN1C(=O)CSc2cc(S(=O)(=O)N3CCCCCC3)ccc21)NCCc1ccccc1	u	-62	n	n	n	u
COc1ccc(-c2nnc(SCC(=O)Nc3ccc(C)c(C)c3)s2)cc1	n	x	x	x	x	u
CC(Cl)C(=O)c1ccc2c(c1)CCN2C(=O)C1CC1 (stereo unspecified)	u	-63	n	u	n	u
O=C(CCc1ccccc1)N=C1SC2CS(=O)(=O)CC2N1c1ccccc1 (stereo unspecified)	n	n	n	n	n	n
CC(=O)N1CCc2c(sc3c2c(=O)n(-c2ccccc2)c(=O)n3Cc2ccccc2Cl)C1	n	n	n	n	n	n
C=CCN(c1ccc(C(=O)Nc2ccc(NC(C)=O)cc2)cc1)S(C)(=O)=O	u	n	n	n	n	23µM
Cc1nc(CN2CCN(C(=O)CC3(c4ccccc4Cl)CC(=O)N(C)C3=O)CC2)cs1 (stereo unspecified)	n	x	x	x	x	n
COc1cc(/C=C(\CCC(=O)O)c2nc3ccccc3s2)ccc1OCC(=O)Nc1c(Cl)cccc1Cl	16µM	n	n	u	n[9.24 µM]	u
SMILES	TDP1 cell CPT	IL1B secr inh	HT1080 IDH1KD tx	ELG1 repair inh	HT1080-NT tox	TDP1 cell noCPT
CC(=O)c1ccc(NC(=O)Cn2ncc3c4ccccc4n(Cc4ccccc4)c3c2=O)cc1	n	x	x	x	x	n
O=C(Nc1nc(-c2ccccn2)cs1)C1CC(=O)N(c2ccc3c(c2)OCCO3)C1 (stereo unspecified)	26µM	n	n	u	n	16µM
CCc1ccc(C2c3[nH]c4ccccc4c3CCN2C(=O)CNC(N)=O)cc1 (stereo unspecified)	n	-57.0	n	n	n	n
COc1ccc(/C=C/C(=O)c2ccc(O)cc2O)cc1OC	u	x	x	x	x	15µM
O=C(Nc1ccc(N2CCCC2)c(S(=O)(=O)Nc2cccc(C(F)(F)F)c2)c1)c1cccs1	u	u	n	u	n	15µM
COc1ccccc1OCC(=O)NNC(=O)Nc1ccccc1	n	n	n	x	n	n
Clc1nc2ccccc2nc1-c1ccccc1	n	n	n	u	n	n
Nc1nc2c(s1)CCc1c-2cnn1-c1ccccc1	14.6µM	n	n	u	n	13µM
COc1ccccc1-n1cc2c([N+](=O)[O-])cc([N+](=O)[O-])cc2n1	u	n	n	n	n	u
O=C(Cc1ccccc1)Nc1ccc(Cl)cn1	n	u	n	u	n	n
CCN(CC)CCCn1c2c(c(SCC(=O)Nc3ccc(F)c(F)c3)nc1=O)CCC2	n	n	n	n	n	n
Cc1ccc(Cl)cc1N1CCN(C(=O)CCC(=O)O)CC1	n	n	n	n	n	n
COc1cc(C2C(=O)N(C3CCCCC3)CC(=O)N2C2CCCCC2)ccc1OC(C)C (stereo unspecified)	n	x	x	x	x	n
CCOc1ccc2[nH]cc(S(=O)(=O)c3ccc(C)cc3)c(=O)c2c1	u	n	n	16µM	n	u
Cc1cccc(NC(=O)C2CCN(S(=O)(=O)c3c(C)noc3C)CC2)c1	n	n	n	n	n	n
O=C(NCc1ccc(F)cc1)C1CCN(c2cnccn2)CC1	18.4µM	n	n	n	n	u
CCC(CO)Oc1cc(NCc2cccc(O)c2)c2ncn(C(C)C)c2c1 (stereo unspecified)	23µM	n	n	n	n	u
CN(C)c1ccc(CN2CCC(C(=O)NC(c3ccc(Cl)cc3)c3cnccn3)CC2)cc1 (stereo unspecified)	21µM	u	u	x	n	16µM
CCOC(=O)[C@@H]1[C@H]2COc3cc(OC)ccc3[C@H]2N2C(=O)N(c3cccc(Cl)c3)C(=O)[C@@]12C	u	n	n	u	n	u
Cc1noc2ncnc(Oc3ccc(F)cc3)c12	n	n	n	u	n	n
